# Test results: the supplement of paper PMC11417369
# Whole data set: some 25,000 sequences, median “ln(normalized median fluorescence intensity)” near 7.1, cut for the highest 2% near 10. The list comes from a sample in which the highest values are over-represented; it also holds similar and randomly drawn sequences.
# System: PfSIP2 AP2 domain 1 (GST-tagged)
# Assay: gcPBM binding intensity (ln(normalized median fluorescence intensity)); higher = stronger DNA binding
# How it was run: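 For binding intensity, the highest Masliner-normalised natural-log median intensity across replicate spots of either probe orientation was taken. Protein bound to the array was stained with Alexa488 anti-GST antibody and scanned at 488 nm. The protein, GST-tagged P. falciparum DNA-binding domains from E. coli at about 25 μg on average, had been applied for 1 h to an Agilent 4 × 180k array of primer-extended double-stranded 36-bp intergenic genomic probes and negative controls.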
row,Sequence,gcPBM binding intensity (ln)
1,ATTTATTTCTTGTTAGTGCACTTTCTTTGGTAAAAT,11.1
2,TAATGATAAATACATACACACAAAAAATAATATATA [CACACA_site2576],6.85
3,AAAAAAAAAACAAATACACACGCACCCAAAAAAAAA [CACACA_site8166],10.1
4,TATATTTATATATTAGTGCACTTTTTGTTAATTTTT,10.7
5,ATATTACAAATATAATGTACAAAATATAAATATGCA [XGTACX_site8106],6.85
6,AACTATTTTATTATATGTACTTACGAATTTATAAAA [XGTACX_site5262],7.04
7,AATTTATATAATTTTGTGCACAATATTCATGTATAT,8.93
8,ATCATAAATTATTATACACACAATACGTGACCTATT [CACACA_site1906],7.06
9,ATAATAATAAAGTGAACACACACATATAATATATAT [CACACA_site9378],7.19
10,CAAACAATTAAACAAACACACATATACAAGTATATA [CACACA_site8639],7
11,TTTTTTGTTTGAATGGTGCATTTTGTAATTATATTT,10.6
12,TATATATATAAATGAATGCACTTTAGAAAAAAGTAC,8.52
13,ATATTTTTATTTTCTTTACACACCACATAATTTTTT [CACACA_site4060],7.09
14,ACAAAATTTACAAAATGTACAAAATATACAAAATAT [XGTACX_site6465],6.99
15,TTATTTATGATATATACACACTAACATTATTTATCC [CACACA_site6720],6.95
16,GTTCTAATATATTGCACACGTAAAAATATAGGTAAT [CACACA_site886],7.42
17,TTAATTAATTTTTCAGTGCAAATAAAAAATATTTAA,7.78
18,TTATAATATATATAAAAGAAAAAAAATTATAATATA [CACACA_negctrl_site90],6.69
19,TTTTAAAATTATTAGGTGCATATTTATTCTATATTT,10
20,AAAAATTTAATTATTTGTACATAAAATACATTTCTG [XGTACX_site791],6.81
21,TATATATATATGTATGCATGTTGTTTTTTATTTAAT [TGCATGCA_site343],9.27
22,TACAATATATTTATAGTGCATATTACTTTTAACTTT,8.41
23,TGTGCATAATTTTGTGCACACCACGCTAATAATTTT [CACACA_site2915],10.9
24,TTTTATTTAGGAGGTGCATGTAATACGGAACATAAT [TGCATGCA_site827],11.2

row,Sequence,gcPBM binding intensity (ln)
1,TTTCTTTTTAAATAGGTGCATATTTTTATAAATATA,11
2,TTTATTTATGTGTGGGTGCATATACGTATGATGTAT,10.6
3,TCCTTTTTGAAATGTTGTACTTTTTTTATCTTTCAT [XGTACX_site953],7.12
4,AATATTGCACCATTTTGTACATAATATATTCAAATA [XGTACX_site475],10.7
5,CATCTCATATTTTGAAGTACTAAGAAAAGATATAAA [XGTACX_site6867],7.07
6,TATATATATATATATGTGCACATATTTATATGTTTT,9.47
7,TTTAATCATATGTTATATAATAAGCCCCCCCCCCAA [CACACA_negctrl_site486],10.2
8,ACAAAGTAAAATAATGCATGTAGGTATACATAATTA [TGCATGCA_site607],6.64
9,ATATATTTTTGTAGTGTGCACGTTTATATGGTGAAA,10.3
10,TTTTGTTATTTTGAAGTGCACTTTCCACTTAATATA,11
11,ATATAATATTAGTGCACACACAAAAATGTACTAAAC [CACACA_site632],10.9
12,ATATTTTTATTAGTAGTGCAATTTAGTGTATATATA [GTGCAC_site9542],8.39
13,AATATATTTATGCTCATGCACTTTTTTTTTTTTTTT [GTGCAC_site9654],8.89
14,TCAATATATATAAGAAGTACATGTGAATGAAAAAAA [XGTACX_site1674],7.14
15,ATATATATAATAAACACACACATATACATAGATGTA [CACACA_site5841],7.49
16,ATATATATATATAATAAACACACAAATAGATATAAC [CACACA_site9234],9.02
17,ATTATTAAAAATATGGGTACATATTATTGTTATATA [XGTACX_site1958],6.89
18,AAAATTAAAAATAACACACACATATATATATTTATA [CACACA_site2776],6.9
19,TGTACGAGTCGTAGAGTGCAGTCTGGAGAAAAGTAC [GTGCAC_site9683],8.91
20,TTCTAATATTTACATAATATATAGAAATATAAAGGT [XGTACX_negctrl_site504],7.4
21,CCCTATATAAATAGCTGTACATTTGAACATGTTCAG [XGTACX_site2187],6.97
22,ATTTCATATGGTCAACGTACTCATGCATCCCTCCTT [XGTACX_site437],6.86
23,CATTAATAACAAAGTTGTACAAGATAATATTATATG [XGTACX_site6832],7.26
24,AATATAATATATTGCACACAAAAAGTGAATTATTCT [CACACA_site1684],7.12

row,Sequence,gcPBM binding intensity (ln)
1,AGTACATTTTTGTGTGTGCACTAATATTATATACTT [GTGCAC_site9568],10.3
2,TACGTAATAATATGCACACAAATAAACTTTATAAAT [CACACA_site3501],8.22
3,AAGTATAGTCTTACATATATATATATATATATATAT [GTGCAC_negctrl_site280],9.42
4,ATAATATATAATATAGTGCATTATTTATTAATTAAT [GTGCAC_site9852],10.1
5,ATTATATATAATATAGTGCATGTAAAAAATAAAACA,10
6,ACTTTTTTTTTGTGTGTGCACTCGATTATATACATA [GTGCAC_site9846],10.3
7,ATATCATTTTCCTGCACACATAAATTTATATAATAT [CACACA_site1048],7.82
8,AGAATATATATAATAGTGCAATGTACAATGAACAAA [GTGCAC_site9577],8.01
9,CATTTTGTAAGATATGCACACATGGATCATATTTTA [CACACA_site423],6.94
10,TATATATATATATGTGCACACATAATAAAAAAAAAA [CACACA_site3830],9.64
11,AAAAAAACAACATGCACACGCACACCCAAAAAAAGC [CACACA_site72],7.96
12,CTATAATAATAAAGTGAACACACACCGATAATATAT [CACACA_site9377],7.02
13,TTTATGCACGCGTGCACACACATATGAAAAAAGGTA [CACACA_site3315],10.4
14,AAAATAAAAAAAATAAATAAAAAAAATAATAATAAA [CACACA_negctrl_site563],6.55
15,AAAAAAAAAATACAGGTGCAATAAGAAAAAAATGGT,10.2
16,ATTTAAAAGTTGGTAGTGCATTAAAAATAACAAAAA [GTGCAC_site9835],8.96
17,ATTATTTGTAATATAACACACACAAAAAAAGACTCG [CACACA_site8487],7.1
18,TATAAATACATACGTACACACAAATATTAAAATATA [CACACA_site5129],7.35
19,TTCAATAGTAAGTATACACACATATAAATAAATAAA [CACACA_site7295],6.91
20,ATATATGTATTTAATACACACAAAACTTTCATTCCA [CACACA_site3531],6.9
21,TTAAAAATAAATTCATGTACATAATATATATATATA [XGTACX_site7908],9.25
22,GAACAAATTACAAGTTGTACTTTATGTAAATTATTA [XGTACX_site5304],6.76
23,TATATCTTAATATTTACACACATGCGCACCCATAAA [CACACA_site5349],12
24,ATATATATATATATTGCACACATATAAATATATATA [CACACA_site8167],9.22

row,Sequence,gcPBM binding intensity (ln)
1,ATTATTTTTTTTGAAGTGCAATATTATTTTTAATCA,8.2
2,TATTGTATCCTTAATGCATGCACCAAATAAAAAAAG [TGCATGCA_site541],11.1
3,AATTATATGAAATAAACACACATATGTAATATTACA [CACACA_site1928],6.76
4,ATATATATATATGTAGTGCATTTTATATATAATATT,9.01
5,AATAATAAAAAAAGTGCACACACATAATATATATAT [CACACA_site9100],10.6
6,TACTATAACCCACATACACACAAAAAAAAAAAAAAA [CACACA_site4454],7.11
7,TGTTTTATTTATTAAGCACACGCGATTTAAAAAATA [CACACA_site981],6.79
8,TAAATATATAAATACACACAAACATACATATATATA [CACACA_site4050],7.55
9,ATTTTTTAAATTTAAACACACATTTTGTATATGTTT [CACACA_site1654],7.02
10,AAATGTTGAAATGATACACACATATATATATATATA [CACACA_site2517],9.59
11,ATAATTATATGATGAGTGCACAATAAAAATATCGTT [GTGCAC_site9920],10.7
12,ATGTATGCAAAAATGGTGCATATTAAATGTATAACA [GTGCAC_site9722],11.1
13,TACATGCTTATTTTAACACACAAATGGTAGTAATAA [CACACA_site766],6.93
14,AGGTGCAAAAATAAAACATGCAAAAATAAAAATGAA [TGCATGCA_site502],9.93
15,AAATATAAGAAAAAGGTGCTTTTTTTTTTTTTTTTT [GTGCAC_site9700],8.42
16,CGAACTGCACTTTTTAGTACTTAATAATTATTTTTT [XGTACX_site2446],8.47
17,ACGGAAAAAGAAAAGGTGCATATGGACACAATATAT,11.3
18,CATATATATTTTATATGTACATATATATTTTATATA [XGTACX_site8665],7.03
19,TTTTTATTTATATGATACTTATATATATATATATAT [CACACA_negctrl_site462],9.5
20,AAAATATAAAGTATTTGTACATAATATATTTTTAAA [XGTACX_site3494],6.81
21,ATATGTATAAATATAAATATATATATATATATATAT [CACACA_negctrl_site705],9.63
